Bioassay records as filed in PubChem BioAssay.
p53ts 39C kill: kills p53ts cells at the nonpermissive temperature | H1299-p53A138V viability at 39C, ATP luminescence, 24 h | Potency, µM (top dose mostly 46.1 µM), most hits filed as cytotoxic | 130,000 tested, 1.5% active; note: nearly all actives have a fitted effect of over 55% in size
12-hLO inh: 12-hLO (ALOX12) enzyme inhibition | P18054 | purified 12-hLO, xylenol orange hydroperoxide absorbance | Potency, µM (doses to about 57.1 µM), most hits filed as inhibitors | 150,000 tested, 0.12% active | AID 1452; note: nearly all actives have a fitted effect of over 55% in size
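Hydroperoxide formation by human 12-lipoxygenase from 40 uM arachidonic acid was followed colorimetrically via ferric-xylenol orange complex, using the 573/405 nm absorbance ratio. Enzyme concentration was 150 nM, with 30 min reaction at room temperature.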
HPGD block: HPGD (human) dehydrogenase inhibition; P15428; purified HPGD, NADH fluorescence kinetic, PGE2 substrate; Potency, µM, actives largely listed as inhibitors; 150,000 tested, 4.3% active; active = well fitted inhibition curve with a large enough effect, not every such curve was filed as active; inconclusive = small, poorly fitted or top-dose-only effect, or another doubt; inactive = no such curve, though single readings can be large or run the other way
Target sequence (P15428 whole entry, looked up): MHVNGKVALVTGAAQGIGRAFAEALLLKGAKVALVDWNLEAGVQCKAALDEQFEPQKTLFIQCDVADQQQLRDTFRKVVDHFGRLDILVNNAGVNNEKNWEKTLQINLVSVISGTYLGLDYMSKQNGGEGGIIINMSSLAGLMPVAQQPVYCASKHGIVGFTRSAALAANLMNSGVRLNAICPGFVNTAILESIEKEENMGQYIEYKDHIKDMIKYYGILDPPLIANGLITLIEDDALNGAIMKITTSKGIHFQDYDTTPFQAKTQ
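20 nM HPGD preincubated 15 min at room temperature with compound in 50 mM Tris-HCl pH 8, 0.01% Tween 20. Started with 1 mM NAD+ and 30 uM prostaglandin E2; NADH fluorescence (360/450 nm) read 5 times over 30-s intervals, last minus first.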
p53ts 32C kill: cytotoxicity in p53ts cells at permissive temperature; 130,000 tested, 0.93% active; Potency, µM (titrated, usually from 46.1 µM), usual class: cytotoxic; H1299-p53A138V at 32C, ATP luminescence viability, 24 h; AID 924; note: nearly all actives have a fitted effect of over 55% in size
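Viability by ATPlite luminescence after 24 h compound treatment (up to 46 uM) at the permissive 32C. Cells are H1299 carrying p53 A138V. Scale runs from DMSO basal to 100 uM tamoxifen as full kill; AC50 from Hill fits.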
Each line names hits and unclear results; the compound was inactive in the other large screens. This is a sample that favours compounds with a hit; in the whole collection about 4.4% have one here. Unless noted, calls come from the whole dose curve; as a rule, active = well fitted curve in the direction sought with a large enough effect; inconclusive = small, poorly fitted or top-dose-only effect, or another doubt; inactive = no such curve, though single readings can be large; an effect the other way counts as inactive or inconclusive.

Cc1cc(OCC(=O)NCC(C)C)cc(C)c1Br	HPGD block 14.1µM (no result: p53ts 39C kill, p53ts 32C kill)
c1ccc(Nc2nc(-c3cccnc3)cs2)nc1	p53ts 39C kill 15.8µM, p53ts 32C kill inconclusive
CCCNC(=O)OC[C@H]1O[C@@H](CCO/N=C2/C[C@@H](O)[C@@H](O)[C@@H]3[C@@H]4C(=O)N(CC)C(=O)[C@H]4CC[C@@H]23)C=C[C@@H]1Oc1ccc(OC)cc1	none (no result: 12-hLO inh, HPGD block)
CCc1ccc2oc(-c3cccc(NC(=O)c4ccc(N5CCC(C)CC5)c([N+](=O)[O-])c4)c3)nc2c1	none (no result: 12-hLO inh, HPGD block)
O=C(Cn1cc(S(=O)(=O)N2CCN(c3ccccc3F)CC2)c2ccccc2c1=O)Nc1ccc(F)cc1Cl	none (no result: 12-hLO inh, HPGD block)
Cc1nc(SCC(=O)Nc2nc3ccccc3s2)c(C#N)c(C)c1C	HPGD block 28.2µM (no result: p53ts 39C kill, p53ts 32C kill)
CCS(=O)(=O)c1oc(-c2ccc(F)cc2)nc1S(=O)(=O)c1ccc(Br)cc1	p53ts 39C kill 1.58µM, p53ts 32C kill 7.08µM (no result: 12-hLO inh, HPGD block)
CCOc1ccc(C(=O)NCc2ccco2)cc1	HPGD block 28µM, p53ts 32C kill inconclusive
Cn1c(C(=O)N2CCCCCC2)cc2c(=O)n(C)c3ccccc3c21	HPGD block 2.82µM
C1=CC2c3ccccc3NC(c3ccncc3)C2C1 (stereo unspecified)	HPGD block 22.4µM
O=C(NNC(=O)C1CCN(S(=O)(=O)c2ccc(Cl)cc2)CC1)c1ccc(S(=O)(=O)N2CCCCC2)cc1	none (no result: p53ts 39C kill, p53ts 32C kill)
CSc1nsc(/C=C/Nc2ccc(C)cc2)c1C#N	HPGD block 14.1µM (no result: p53ts 39C kill, p53ts 32C kill)
COc1ccc2oc(=N)c(-c3nnc4n3CCCCC4)cc2c1	HPGD block inconclusive (no result: p53ts 39C kill, p53ts 32C kill)
COc1ccc(-c2n[nH]c(=S)n2C2CCCCC2)cc1	HPGD block 17.8µM
Cc1cccc(Nc2nc(-c3ccccn3)cs2)n1	p53ts 32C kill inconclusive
CCOc1cccc2oc(-c3ccccc3Cl)cc(=O)c12	HPGD block 44.7µM (no result: p53ts 39C kill, p53ts 32C kill)
COc1ccc(Nc2ncc3c(n2)CCN(Cc2cc(Br)cs2)C3)c(OC)c1	none (no result: 12-hLO inh, HPGD block)
CCCCS(=O)(=O)Nc1ccc(Cc2ccncc2)cc1	HPGD block 15.8µM
C[C@@]1(C(NC(=O)Cc2ccc(C(F)(F)F)cc2)c2ccc(-c3ccccc3)cc2)C[C@H]1C1CCCCC1 (stereo partly specified)	none
O=C(Nc1ccccc1)N1CCCC2(CCN(C(=O)c3cccc(F)c3)CC2)C1	none
Cc1c(C(=O)NCC2CCCO2)oc2ccc3c(c12)C(=O)CC(C)(C)O3 (stereo unspecified)	p53ts 39C kill inconclusive, HPGD block inconclusive, p53ts 32C kill 12.6µM
CC1CCN(S(=O)(=O)c2nnc(NC(=O)c3ccc(C(C)C)cc3)s2)CC1	none (no result: 12-hLO inh, HPGD block)
O=c1nc2s/c(=C\c3ccc(-c4ccccc4[N+](=O)[O-])o3)c(=O)n2nc1-c1ccccc1	HPGD block 7.94µM (no result: p53ts 39C kill, p53ts 32C kill)
Clc1ccc(Nc2ccc(NCc3ccccc3)nn2)cc1	HPGD block 5.62µM (no result: p53ts 39C kill, p53ts 32C kill)
CSc1oc(-c2ccc(F)cc2)nc1S(=O)(=O)c1ccccc1	HPGD block inconclusive
O=c1cc(-c2ccccc2Cl)oc2cc(O)cc(O)c12	HPGD block 17.8µM (no result: p53ts 39C kill, p53ts 32C kill)
CN(C)c1ccc(CNc2nc(-c3ccco3)nn2S(C)(=O)=O)cc1	none (no result: 12-hLO inh, HPGD block)
COc1cccc2cc(/C(C)=N/Nc3nc(-c4cc(C)ccc4C)cs3)c(=O)oc12	HPGD block 31.6µM (no result: p53ts 39C kill, p53ts 32C kill)
Cc1ccc(CNC(=O)Cc2coc3cc(C)cc(C)c23)cc1	none (no result: 12-hLO inh, HPGD block)
CC(C)S(=O)(=O)c1oc(-c2ccc(F)cc2)nc1S(=O)(=O)c1ccccc1	p53ts 39C kill 0.794µM, p53ts 32C kill 3.98µM (no result: 12-hLO inh, HPGD block)
CCCCS(=O)(=O)c1oc(-c2ccc(F)cc2)nc1S(=O)(=O)c1ccccc1	p53ts 39C kill 2µM, p53ts 32C kill 10µM (no result: 12-hLO inh, HPGD block)
Cc1nn(CC(=O)N2CCC(C)CC2)c(=O)c2cc3occc3n12	none (no result: 12-hLO inh, HPGD block)
COc1ccc(-c2noc(CCC(=O)NCCN(C)Cc3ccccc3)n2)cc1	HPGD block 15.8µM
O=C(O)CC1Sc2ccccc2NC1=O (stereo unspecified)	none
O=C(NCc1ccco1)c1ccc(COc2ccccc2Cl)cc1	HPGD block 14µM (no result: p53ts 39C kill, p53ts 32C kill)
COc1ccc2cc(C(=O)Nc3ccc(O)cc3)sc(=O)c2c1OC	HPGD block 25.1µM (no result: p53ts 39C kill, p53ts 32C kill)
CC(C)c1ccc(-c2noc(SCC(=O)N3CCCCC3)n2)cc1	p53ts 39C kill 15.8µM, p53ts 32C kill 12.6µM (no result: 12-hLO inh, HPGD block)
CC(=O)c1c(C)n(-c2ccccc2)c2ccc(O)cc12	HPGD block 5.01µM
Cc1ccc(NC2=C/C(=N/S(=O)(=O)c3cccs3)c3ccccc3C2=O)cc1C	none (no result: p53ts 39C kill, p53ts 32C kill)
NC(=O)C1CCN(C(=O)CSc2nc3ccccc3o2)CC1	none (no result: p53ts 39C kill, p53ts 32C kill)
O=C(NCc1ccc2c(c1)OCO2)c1ccc(C2SCC(=O)N2Cc2ccco2)cc1 (stereo unspecified)	HPGD block inconclusive
CCC(=O)NCc1nc2ccccc2n1Cc1ccccc1	none (no result: 12-hLO inh, HPGD block)
